# Compound activity deposited in PubChem by National Center for Advancing Translational Sciences (NCATS).
# A selection: hits, their analogues and other compounds. The true share with any hit is near 18%.
# IL-1B inflam inh = inhibitors of inflammasome signaling (IL-1 beta secretion). THP-1 LPS/ATP IL-1B secretion, AlphaLISA, 16 h; hits give low values. 360,000 tested, 4.7% active. activity change, % at 57.5 µM. AID 743279; in the data active means activity change below about -50%; inconclusive means mostly about -30% to -49%
#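 THP-1 cells pretreated 1 hr with compounds (up to 57.5 uM final), then stimulated with LPS (250 ng/mL final) plus ATP (1.25 mM final); secreted IL-1B measured by AlphaLISA after 16 hr, decreased signal indicating inhibition.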
# HepG2 viability = counter-screen for TGF-b inhibitors: cytotoxicity in HepG2 cells | HepG2 CAGA-GFP viability, ATP luminescence, 18 h | Potency, µM (doses to about 46.1 µM), actives largely listed as cytotoxic | 410,000 tested, 0.76% active | AID 588856
#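 HepG2 CAGA-GFP cells (1000/well, DMEM with 1% FBS) received compound, then TGF-beta at 500 pg/mL final, and were incubated 18 hours at 37 degrees C. Viability was read by CellTiter-Glo luminescence. Media-only wells were set as complete cell-killing and DMSO as no toxicity.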
# TDP1 cell CPT = growth inhibition of DT40 Tdp1-/-;hTDP1 cells with camptothecin (screen for TDP1 inhibitors); Potency, µM (titrated, usually from 46.2 µM), most hits filed as inhibitors; 420,000 tested, 12% active; chicken DT40 Tdp1-/-;hTDP1 cells + 20 nM CPT, ATP luminescence, 48 h; further: nearly all actives have a fitted effect of over 55% in size
#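 Chicken DT40 Tdp1-/- cells complemented with human TDP1, 400 cells/well, exposed to compounds plus 20 nM camptothecin for at least 48 h at 37 C; viability read as ATP content by CellTiter-Glo luminescence.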
# TGFb SMAD3 inh = blocks TGF-b signaling; HepG2 CAGA-GFP TGF-b/SMAD3 reporter, GFP fluorescence, 18 h; TGF-beta stimulated, 500 pg/mL final; Potency, µM (highest dose often 46.1 µM), most hits filed as inhibitors; 410,000 tested, 1.2% active; AID 588855; further: nearly all actives have a fitted effect of over 65% in size
#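 Smad-responsive CAGA-GFP expression was quantified in HEPG2 cells exposed to compounds and 500 pg/mL final TGF-beta for 18 h at 37 degrees C; unstimulated wells defined full inhibition.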
# TDP1 block = blocks human tyrosyl-DNA phosphodiesterase 1; Potency, µM (doses to about 130 µM), most hits filed as inhibitors; Q9NUW8; 350,000 tested, 0.28% active; recombinant TDP1, AlphaScreen DNA substrate cleavage; further: nearly all actives have a fitted effect of over 40% in size
# Target sequence (Q9NUW8 whole entry, looked up): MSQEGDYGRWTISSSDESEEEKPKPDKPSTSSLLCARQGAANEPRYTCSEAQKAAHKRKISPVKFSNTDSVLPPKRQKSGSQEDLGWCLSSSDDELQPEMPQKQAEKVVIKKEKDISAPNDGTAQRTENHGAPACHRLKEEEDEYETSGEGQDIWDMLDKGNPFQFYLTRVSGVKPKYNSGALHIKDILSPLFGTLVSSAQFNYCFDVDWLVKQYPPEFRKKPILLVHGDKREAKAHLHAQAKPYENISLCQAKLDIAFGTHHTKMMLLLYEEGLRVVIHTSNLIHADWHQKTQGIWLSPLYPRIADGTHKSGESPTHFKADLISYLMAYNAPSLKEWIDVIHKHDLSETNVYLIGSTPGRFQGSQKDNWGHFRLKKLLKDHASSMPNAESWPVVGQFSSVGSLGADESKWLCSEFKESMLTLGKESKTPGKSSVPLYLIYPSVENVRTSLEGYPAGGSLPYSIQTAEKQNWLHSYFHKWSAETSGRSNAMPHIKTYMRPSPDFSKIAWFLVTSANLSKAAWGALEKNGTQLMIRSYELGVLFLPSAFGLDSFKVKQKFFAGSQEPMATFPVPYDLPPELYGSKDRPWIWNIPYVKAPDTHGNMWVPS
#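 Tdp1 1 nM final; 15 min RT w/ cpd; substrate 15 nM, 5 min; beads 10 ug/ml, 10 min; AlphaScreen read. Neg ctrl: no enzyme.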
# TDP1 cell noCPT = qHTS for Inhibitors of human tyrosyl-DNA phosphodiesterase 1 (TDP1): qHTS in cells in absence of CPT | 420,000 tested, 15% active | AID 686978, 2013 | DT40 Tdp1-/- hTDP1 cells, no CPT, ATP luminescence, 48 h | Potency, µM (titrated, usually from 46.2 µM), hits mostly inhibitors; further: nearly all actives have a fitted effect of over 55% in size
#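 Camptothecin absent (DMSO only). Human TDP1-complemented DT40 knockout cells, 400 cells/well, 37 °C for minimum 48 hr; ATP measured via CellTiter-Glo, 30 min dark incubation, luminescence.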
# Hits are given with their value; i = inactive; ? = inconclusive; nt = not tested or not shown; [ ] = another dose, or the depositor's remark. Unless noted, the call rests on the fitted dose curve; in most records, active means well fitted curve in the direction sought with a large enough effect; inconclusive means small, poorly fitted or top-dose-only effect, or another doubt; inactive means no such curve, though single readings can be large; an effect the other way counts as inactive or inconclusive.
SMILES,IL-1B inflam inh,HepG2 viability,TDP1 cell CPT,TGFb SMAD3 inh,TDP1 block,TDP1 cell noCPT
CCN(CC)C(=O)c1oc2ccc(S(=O)(=O)N3CC(C)CC(C)C3)cc2c1C (centres undefined),i,i,4.1µM,?,i,9.2µM
CCc1cc2c(SCC(=O)N3CCN(C(=O)c4cccs4)CC3)ncnc2s1,i,i,?,i,nt,?
COc1ccc2oc(C(=O)OCC(=O)N3CC(C)CC(C)C3)c(C)c2c1 (centres undefined),i,i,?,i,nt,?
COc1ccnc(CS(=O)c2nc3cc(C(O)(F)F)ccc3[nH]2)c1OC (centres undefined),i,i,i,i,nt,?
CC(C)Oc1ccc(CNC(=O)c2ccc3c(c2)N(Cc2ccc(F)cc2)CCS3)cc1,nt,i,10.3µM,nt,i,7.31µM
O=C(c1ccc2ccccc2c1)C1CCCN(C(=O)CN2C(=O)CSC2=O)C1 (centres undefined),i,i,i,i,i,i
Cc1ccc(-c2nc3nc(C)cc(C)n3c2Nc2ccc3c(c2)OCCO3)cc1,nt,i,?,i,i,i
C=CCOc1c(Cl)cc(C(=S)N2CCCC2)cc1OCC,i,i,5.8µM,i,nt,7.3µM
COc1ccc(CNC(=O)c2ccc(Cn3nc(C)c([N+](=O)[O-])c3C)o2)cc1,i,i,?,i,i,23µM
COC(=O)C1[C@H]2SC(C)(C)C(C(=O)OC)N2C(=O)N1Cc1ccccc1 (some centres undefined),nt,i,i,i,nt,i
O=C(CCl)N(c1ccccc1)c1ccccc1,-108.0,11.2µM,2.06µM,?,i,1.84µM
Cc1cccc(Nc2nc(N)nc(N)c2N=O)c1,-57,i,26µM,i,nt,21µM
CCSc1nc2c(c(=O)[nH]1)C(c1ccccn1)C1=C(CC(C)(C)CC1=O)N2 (centres undefined),i,i,i,i,i,i
COc1ccccc1-c1ccc(/C=C2/C=C(C)OC2=O)o1,i,i,13µM,i,i,10.3µM
O=C(Cc1ccc(S(=O)(=O)N2CCOCC2)s1)Nc1ccc(S(=O)(=O)N2CCCCC2)cc1,i,i,18µM,?,nt,?
Cc1nn(Cc2ccc(Cl)c(Cl)c2)c(C)c1NC(=O)c1cc(-c2ccc3c(c2)OCO3)on1,i,i,18µM,?,i,21µM
Cc1cc(C(=O)COc2ccc(C#N)cc2)c(C)n1C1CC1,i,i,?,i,nt,18µM
O=C(NC(=S)Nc1cccc2cc(O)ccc12)c1ccccc1Br,i,i,?,?,i,?
CC(=O)Nc1ccc(S(=O)(=O)N2CCSc3ccccc32)cc1,i,i,4.1µM,i,i,3.7µM
CC(C)(C)C(=O)c1sc(Nc2ccccc2)nc1N,-70.7,i,?,?,i,?
COc1ccc(-c2nc(C)ncc2-c2ccccc2)c(O)c1,i,i,i,i,nt,i
CCCn1c(-c2ccc(F)cc2)nc2c(N3CCC(N(C)C)C3)nc(C)nc21 (centres undefined),nt,nt,nt,nt,i,nt
Cc1cc2cc(CNS(=O)(=O)c3ccc4ccccc4c3)ccc2n1C,i,i,i,i,i,i
C[C@H]1CN([C@@H](C)CO)C(=O)c2cccc(NC(=O)c3ccc(-c4nccs4)cc3)c2O[C@@H]1CN(C)C(=O)NC1CCCCC1,i,i,?,i,i,?
COc1ccc(C(=O)Nc2ccc(O)c3ccccc23)cc1,i,i,?,?,nt,26µM
SMILES,IL-1B inflam inh,HepG2 viability,TDP1 cell CPT,TGFb SMAD3 inh,TDP1 block,TDP1 cell noCPT
O=C(Nc1ccc2nc(SCC(=O)N3CCCc4ccccc43)sc2c1)c1cccc(Cl)c1,nt,i,13µM,?,i,6.5µM
COCCN(C(=O)c1cc(-c2ccncc2)nc2ccccc12)c1c(N)n(CC(C)C)c(=O)[nH]c1=O,i,i,i,i,i[0.505 µM],i
Cc1cccc(NC(=S)NC(NC(=O)OCc2ccccc2)C(Cl)(Cl)Cl)c1 (centres undefined),i,i,23µM,?,i,?
O=C(C1CCCN(S(=O)(=O)c2cccc3cccnc23)C1)N1CCc2ccccc21 (centres undefined),i,i,23µM,i,i,16µM
COC(=O)[C@H](Cc1ccccc1)NC(=O)/C=C/[C@H]1O[C@@H](n2ccc(=O)[nH]c2=O)[C@H](O)[C@@H]1O,i,i,i,i,nt,i
Cc1ccn2c(Cc3ccccc3)c(-c3ccccc3)nc2c1,i,i,18µM,i,nt,18µM
Cc1ccc(-n2nnc(C(=O)Nc3cc(F)ccc3F)c2C)cc1F,nt,i,i,i,i,?
COC(=O)C1CCN(Cc2ccc3c(c2)CN(C(=O)c2ccc4nc(C)c(C)nc4c2)CCO3)CC1,nt,nt,i[9.04 µM],nt,nt,i
CSc1nsc(SC)c1C(=O)N1CCN(S(=O)(=O)c2ccc(C)cc2)C1C(C)C (centres undefined),i,i,?,i,i,?
CN(C(=O)c1ccc(NC(=O)C2CCCN(C(=O)OC(C)(C)C)C2)cc1)C1CCCC1 (centres undefined),i,i,?,i,i,?
COc1ccc(Cl)cc1NC(=O)c1cc(C)nn1-c1ccccc1,nt,i,?,nt,i,?
COc1cc(OC)c2c(-c3cccc(-c4ccc(C(F)(F)F)cc4)c3)cc(=O)oc2c1,i,i,4.61µM,?,i,2.59µM
O=C(NCCCN1CCN(c2ccccc2)CC1)c1nnc(Cc2ccc(F)cc2)o1,nt,i,?,i,i,25.9µM
CCO/C=C1\C(=O)N(CC)c2ccccc21,i,i,i,i,i,i
CC(=O)Nc1nc2ccccc2n1Cc1ccccc1,i,i,?,i,i,?
Cc1ccc(-c2nnc3ccccc3c2C(=O)Nc2ccccc2F)cc1,nt,i,i,i,i,i
